# A selection: hits, their analogues and other compounds. The true share with any hit is near 2.4%.
# A3A deaminase – inhibitors of human APOBEC3A DNA deaminase | recombinant A3A, FAM/TAMRA ssDNA deamination fluorescence | inhibition, % at 20 µM | 330,000 compounds, 0.41% hits;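 active = at least 40% inhibition at 20 µM here, with at most 30% in a related deaminase screen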;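 note: plate controls were A3A with DMSO for no effect and wells lacking A3A enzyme for full effect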
# Target sequence (P31941 whole entry, looked up): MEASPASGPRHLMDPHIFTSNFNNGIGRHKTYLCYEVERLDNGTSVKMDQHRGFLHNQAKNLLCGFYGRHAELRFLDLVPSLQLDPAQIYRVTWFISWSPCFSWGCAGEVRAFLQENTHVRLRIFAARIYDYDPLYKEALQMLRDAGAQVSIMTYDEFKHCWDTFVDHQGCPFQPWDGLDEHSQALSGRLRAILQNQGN
# PfM18AAP inh – blocks P. falciparum M18 aspartyl aminopeptidase | recombinant PfM18AAP, H-Glu-NHMec fluorogenic cleavage | inhibition, % at 7.35 µM | 290,000 compounds, 1.2% hits | AID 1822;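 active = inhibition above the campaign mean inhibition over all tested compounds plus 3 SD, cut at about 28% in these data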;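 note: 0% = plate median of test compound wells and 100% = 2 mM ZnCl2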
# PfGluPho inh – PfG6PD (Plasmodium falciparum) enzyme inhibition. inhibition, % at 20 µM. PfGluPho enzyme, NADPH resazurin-diaphorase fluorescence. AID 504690. 350,000 compounds, 0.78% hits;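 active = inhibition reaching at least a set limit at 20 µM in the primary screen, cut at about 59% in these data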;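 note: 0% = DMSO wells with substrate and 100% = DMSO wells lacking glucose-6-phosphate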
# APOBEC3G inh – blocks human APOBEC3G single-stranded DNA deamination; inhibition, % at 20 µM; 330,000 compounds, 0.28% hits; recombinant A3G, ssDNA deamination FAM/TAMRA fluorescence; Q9HC16;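 active = inhibition of at least 40% at 20 µM, with no more than 30% in the related APOBEC3A deaminase screen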;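 note: plate controls were DMSO wells with A3G for no effect and wells lacking A3G enzyme for full effect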
# CR mimetic SO – caloric restriction mimetics inhibiting age-related superoxide in yeast; S. cerevisiae aged cells, superoxide DHE fluorescence; stronger effect = lower value; superoxide response (% of plate mean), % at 10 µM; 330,000 compounds, 0.18% hits; AID 2690;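 active = superoxide response under a set limit, about three screen SD below normal, cut at about 65% in these data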;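 note: yeast aged for seven days with compound at 30 °C before DHE staining; 100% = average MFI of all compound-treated wells on the plate with controls excluded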
# Numbers without * were called inactive; x = not tested or not shown.
SMILES,A3A deaminase,PfM18AAP inh,PfGluPho inh,APOBEC3G inh,CR mimetic SO
COc1ccc(Cl)cc1NC(=O)CN(C)C(=O)c1n[nH]c2ccccc12,3,x,2,-8,90
COc1cc(C(=S)N2CCOCC2)cc(OC)c1OC(=O)c1ccc(F)cc1,-5,29*,37,21,104
CN1CCn2cnc(C(=O)Nc3ccc(CNC(=O)OC(C)(C)C)cc3)c2C1=O,x,x,-17,x,x
Oc1ccc(N=Cc2ccc(OCc3ccccc3)cc2)cc1,7,8,87*,9,99
O=[N+]([O-])c1ccc(N/N=C\c2cccn2-c2ccccc2)nc1,-5,47*,14,3,98
CCOC(=O)c1sc(NNC(=O)c2ccc(F)cc2)nc1C,-3,28*,0,-6,110
CCCSc1cc(NCCOC(C)=O)c([N+](=O)[O-])c2nonc12,1,-4,24,-7,108
O=c1[nH]c(=S)[nH]c2nccnc12,x,x,2,x,x
O=C(Nc1ccc(Br)cc1)c1cc(-c2ccncc2)nc2ccccc12,10,x,7,1,103
C=CCNC(=O)/C(C#N)=C\c1cc(Cl)c(OCC)c(OC)c1,-2,-1,-4,-9,63*
COc1ccc(CNC(=O)c2cc3cccc(O)c3oc2=N)cc1,-1,29*,11,8,107
Nc1ncc(Br)cc1S(=O)(=O)NCCC(=O)N1CCN(c2ccccc2)CC1,-4,1,-1,-3,80
O=c1ccc(S(=O)(=O)N2CCCC2)c[nH]1,-2,x,-6,-5,85
Cc1ccc(S(=O)(=O)NNC(=O)CCC(=O)Nc2ccccc2Cl)cc1,0,4,-14,0,79
c1ccc(Cc2noc(CN3CCN(CCOc4ccccc4)CC3)n2)cc1,0,3,2,1,122
O=C1c2c(O)cc(O)cc2O[C@H](c2ccc(O)c(O)c2)[C@H]1O,-2,79*,-20,-10,106
O=C(NNC(=O)c1ccccc1OCc1ccccc1Cl)c1csc(N2CCOCC2)n1,-3,5,8,-9,107
COc1ccc(CC(=O)Nc2ccc(-c3csc(C)n3)cc2)cc1,3,1,-8,-5,100
O=c1/c(=C/c2ccc([N+](=O)[O-])cc2)sc2n1CCCN=2,0,28*,23,-6,91
O=C1/C(=C/c2ccc(N3CCOCC3)o2)SC(=Nc2ccccc2)N1CCc1c[nH]c2ccccc12,-16,-11,77*,-43,103
Cc1onc(-c2ccccc2)c1C(=O)Nc1ncc([N+](=O)[O-])s1,1,0,-21,-8,123
CN(CC(=O)Nc1cccc(F)c1)C(=O)CSc1ccccc1F,8,2,36,4,99
O=c1c2c(nc3n1CCS3)c1cc(F)ccc1n2Cc1cc(=O)n2cc(Cl)ccc2n1,-1,-11,62*,-5,117
O=C(O)CC/C(=N\Nc1ccc([N+](=O)[O-])cc1S(=O)(=O)N1CCOCC1)c1cccs1,-1,30*,13,-6,99
O=C(Cc1c(F)cccc1Cl)NCCCn1ccnc1,-2,28*,0,-4,83
SMILES,A3A deaminase,PfM18AAP inh,PfGluPho inh,APOBEC3G inh,CR mimetic SO
CCN1/C(=C/c2ccc3cc(C)ccc3[n+]2CC)Sc2ccccc21,59,49*,-11,35,146
Cc1ccc(CN2CCc3[nH]c(=S)[nH]c(=O)c3C2)cc1,-12,20,10,-8,85
Cc1ccc(C2=NN=C(NC(=O)CSc3nncn3C)SC2)cc1,4,54*,55,8,96
Nc1nc(=S)c2ncn(C3CCCC3)c2[nH]1,x,36*,48,x,115
Oc1ccc(/C=N/NC(=S)Nc2cccnc2)cc1O,-5,60*,-2,-9,104
Oc1c(C(c2ccccc2)N2CCN(Cc3ccccc3)CC2)sc2ncnn12 (stereo unspecified),0,29*,-6,-2,97
Cc1ccc(OCCn2cc(C=O)c3ccccc32)cc1,-3,10,12,-3,99
OCCn1c(-c2ccc(F)cc2)csc1=Nc1ccccc1,1,41*,20,-8,84
CCOC(=O)C(=NC(C)CC)NNc1ccc(Br)cc1 (stereo unspecified),-1,30*,17,-3,162
O=C(Nc1ccc(NC(=O)N2CCN(c3ccccc3O)CC2)cc1)N1CCN(c2ccccc2O)CC1,-1,29*,11,-3,99

# Bioassay records as filed in PubChem.
